# Compound activity as filed in PubChem.
# Hits are enriched below; roughly 11% of the tested compounds scored in any of these assays.
# ALDH1A1 inh: blocks purified human ALDH1A1 activity; P00352; Purified ALDH1A1, NADH fluorescence, propionaldehyde substrate; Potency, µM (titrated, usually from 75.3 µM), most hits filed as inhibitors; 220,000 tested, 7.3% active; active means well fitted inhibition curve with a large enough effect, not every such curve was filed as active; inconclusive means small, poorly fitted or top-dose-only effect, or another doubt; inactive means no such curve, though single readings can be large or run the other way
# 12-hLO inh: blocks human 12-lipoxygenase activity; P18054; purified 12-hLO, xylenol orange hydroperoxide absorbance; AID 1452; Potency, µM (top dose mostly 57.1 µM), actives largely listed as inhibitors; 150,000 tested, 0.12% active; further: nearly all actives have a fitted effect of over 55% in size
#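 Hydroperoxide formation by human 12-lipoxygenase from 40 uM arachidonic acid was followed colorimetrically via ferric-xylenol orange complex, using the 573/405 nm absorbance ratio. Enzyme concentration was 150 nM, with 30 min reaction at room temperature.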
# PNC inhibitor: inhibitors of perinucleolar compartment assembly; 140,000 tested, 3.1% active; AID 2417; PC3M PTB-GFP, PNC prevalence imaging, 16 h; hits give low values; activity change (PNC), negative = inhibition, % at 10 µM;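 active means readout at or below -70, meaning at least 70% loss of cells showing the perinucleolar compartment, a nuclear body marking cancer cells; inconclusive means readout between -30 and a set limit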
#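 Compounds are pinned in duplicate onto adhered PC3M cells stably expressing GFP-tagged PTB and incubated 16 h at 37 C. Cells are then fixed, nuclei stained with Hoechst, and PNC-positive cells counted.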
# IMPase Li inh: membrane-permeable IMPase blocker, potentiated with lithium; CHO-M1 cells, IP1 TR-FRET (IP-One), carbachol + lithium; Potency, µM (doses to about 59.4 µM), hits mostly inhibitors; 210,000 tested, 0.35% active;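 further: IP1 builds up when IMPase is blocked and the TR-FRET signal falls; nearly all actives have a fitted effect of over 50% in size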
#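 Readout is a homogeneous TR-FRET IP1 immunoassay (Ex 320, Em 665 and 620), where raised cytosolic IP1 lowers signal. Cells were CHO-M1 treated 30 min at 37C with test compounds plus a little lithium; AC50 values came from Hill-equation fitting.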
# IMPase cell inh: IMPase inhibition in cells; P97697; CHO-M1 cells, IP1 accumulation, HTRF TR-FRET ratio; inhibition (IP1 accumulation), % at 46.1 µM; 120,000 tested, under 10 active; active means well fitted curve in the direction sought with a large enough effect in the signal ratio, not every such curve was filed as active; inconclusive means small, poorly fitted or top-dose-only effect, or a change in a side signal; inactive means no such curve, though single readings can be large or run the other way; the % refers to the signal ratio;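 further: cells stimulated with carbachol in lithium chloride buffer; higher means more IMPase inhibition seen as more IP1 and lower FRET ratio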
# Target sequence (P97697 whole entry, looked up): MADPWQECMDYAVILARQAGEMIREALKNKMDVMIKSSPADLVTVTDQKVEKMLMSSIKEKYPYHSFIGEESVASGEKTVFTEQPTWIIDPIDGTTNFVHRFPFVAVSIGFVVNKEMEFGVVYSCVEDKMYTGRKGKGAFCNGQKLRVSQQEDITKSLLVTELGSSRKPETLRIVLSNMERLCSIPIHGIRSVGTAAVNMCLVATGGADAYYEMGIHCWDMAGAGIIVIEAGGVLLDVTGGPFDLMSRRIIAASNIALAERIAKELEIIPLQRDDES
#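 CHO-M1, 2000 cells/well, cultured 16–30 h; cpd up to 46 uM; carbachol (50 uM solution, stimulation buffer w/ 50 mM LiCl, pH 7.4), 30 min 37C; IP-One TR-FRET, 10 min RT; Ex 320/Em 665, 620; Hill-fit AC50.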
# HPGD inh: inhibitors of human 15-hydroxyprostaglandin dehydrogenase (HPGD); purified HPGD, NADH fluorescence kinetic, PGE2 substrate; P15428; AID 894; 150,000 tested, 4.3% active; Potency, µM, usual class: inhibitors; active means well fitted inhibition curve with a large enough effect, not every such curve was filed as active; inconclusive means small, poorly fitted or top-dose-only effect, or another doubt; inactive means no such curve, though single readings can be large or run the other way
# Target sequence (P15428 whole entry, looked up): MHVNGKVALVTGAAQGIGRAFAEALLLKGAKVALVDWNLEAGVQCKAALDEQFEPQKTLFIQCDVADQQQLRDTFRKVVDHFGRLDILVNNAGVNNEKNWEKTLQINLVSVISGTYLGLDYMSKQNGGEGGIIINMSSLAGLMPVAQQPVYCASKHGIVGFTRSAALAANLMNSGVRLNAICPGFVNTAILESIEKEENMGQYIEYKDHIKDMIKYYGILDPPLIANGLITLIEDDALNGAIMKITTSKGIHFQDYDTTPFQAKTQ
#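 NADH formation kinetics: reaction with 30 uM PGE2 and 1 mM NAD+ (final), 20 nM enzyme, Tris-HCl pH 8 with Tween 20, after 15 min compound preincubation at room temperature. Fluorescence change, last versus first of five reads.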
# A number is an active result; n = inactive; u = inconclusive; x = no result given; [ ] = dose if it differs, or a comment. Unless noted, the call rests on the fitted dose curve; in most records, active means well fitted curve in the direction sought with a large enough effect; inconclusive means small, poorly fitted or top-dose-only effect, or another doubt; inactive means no such curve, though single readings can be large; an effect the other way counts as inactive or inconclusive.
SMILES,ALDH1A1 inh,12-hLO inh,PNC inhibitor,IMPase Li inh,IMPase cell inh,HPGD inh
CCn1c(SCC(=O)N/N=C/C=C\c2ccco2)nc2ccccc21,10µM,n,n,n,n,u
COc1ccc(NC(=O)N2CCC3(CC2)CCN(C(=O)c2cc(C(F)(F)F)cc(C(F)(F)F)c2)CC3)cc1,n,n,x,n,x,n
COc1cccc(-c2cc(C(F)(F)F)n3nc(C(=O)N4CCCCC4c4cccnc4)cc3n2)c1 (stereo not drawn),22µM,x,x,n,x,x
CN(C(=O)COc1ccc(C(C)(C)C)cc1)C1CCS(=O)(=O)C1 (stereo not drawn),n,n,-120,n,n[1.84 µM],n
COC(=O)C1CCN(Cc2ccc(OCCCN3CCN(c4ccc([N+](=O)[O-])cc4)CC3)cc2)CC1,n,x,x,n,x,x
COC(=O)c1sc(NC(=O)CSc2nncs2)c(C(=O)OC)c1C,u,n,n,n,n,2.8µM
CC(C)C(=O)Nc1ccc(S(=O)(=O)Nc2nccc(/C=C/c3ccccc3)n2)cc1,u,n,n,n,x,n
Cc1cc(C)n2nc(C(=O)Nc3ccc4c(c3)OCO4)nc2n1,u,n,n,n,n,20µM
Cc1cc2ccccc2n1CCNC(=O)c1ccccc1,u,n,n,u,n,n
COCCN(C(=O)Cc1cccs1)c1nnc(-c2ccncc2)s1,13µM,n,n,n,n,n
Cc1cc(N)c2ccccc2[n+]1CCCCCCCCCC[n+]1c(C)cc(N)c2ccccc21,n,n,x,n,n,n
O=C(CCN1C(=O)c2ccccc2C1=O)N1CCCCCC1,20µM,n,n,n,n,15.8µM
COc1cccc(/C=C(/C#N)c2ccc(F)cc2)c1OCc1cccc(C(=O)O)c1,13µM,n,n,n,x,u
O=C(CC1(O)C(=O)N(C/C=C/c2ccccc2)c2ccccc21)c1ccccn1 (stereo not drawn),0.79µM,n,u,x,n,x
CCCS(=O)(=O)N1CCC(C(=O)NC2CCC(C)CC2)CC1 (stereo not drawn),13µM,n,n,x,n,x
Cc1ccc(-n2c(N)c(C#N)c(-c3ccc(Cl)cc3)c(C#N)c2=O)cc1,u,n,n,28µM,u,u
COc1ccc2c(c1)O[C@@H]1c3ccc(OC)cc3OCC21 (stereo partly drawn),n,n,x,n,x,n
COc1ccc(CNc2cc(C)nc3ncnn23)c(OC)c1,n,n,u,n,n,31.6µM
Cc1cc(C(F)(F)F)n(-c2nc(C(=O)NN)cs2)n1,2.2µM,x,x,n,x,x
COc1ccc(NC(=O)CSc2nc(-c3ccccc3)[nH]c2-c2ccccc2)cc1OC,x,x,x,x,n,x
CC(=O)c1c[nH]c2ccc(C)cc2c1=O,n,n,-86.7,n,n,n
COc1cc(/C=C2/C(=O)N=C(N)N2C)cc(OC)c1OC,u,n,n,n,n,16µM
Cc1ccc(C(=O)c2coc3ccc(O)c(Cl)c23)cc1,n,n,n,n,n,n
COc1ccc(CCNC2=C(Cl)C(=O)N(CCc3ccc(OC)c(OC)c3)C2=O)cc1OC,n,n,n,n,n,n
NC(=O)NC(N)=O,n,n,x,n,x,n
SMILES,ALDH1A1 inh,12-hLO inh,PNC inhibitor,IMPase Li inh,IMPase cell inh,HPGD inh
CCCSC1=C(C#N)C2(CCCCC2)C(C#N)=C(N)N1,2µM,x,x,n,x,x
Cc1nn(-c2ccccc2)c(C)c1C(=O)NCc1cccs1,n,n,n,n,x,u
CC(=O)NCCNc1ncncc1-c1ccccc1C,n,x,x,n,x,x
Cc1cccc(CNc2cc(-c3ccccc3CN(C)C)ncn2)c1,n,n,x,n,x,n
COc1ccc(/C=N/NC(=O)c2cccc([N+](=O)[O-])c2)cc1OC(=O)c1ccccc1,u,n,n,n,u,u
COc1ccc(CNC(=O)C(c2ccco2)N(Cc2ccccc2)C(=O)Cc2cccs2)cc1 (stereo not drawn),13µM,n,n,n,n,n
CC(C)n1cc(C(=O)c2ccccc2O)cc(C#N)c1=O,n,x,x,n,x,x
O=C1C2=CC[C@H]3C(=O)N(c4cccc(Oc5ccccc5)c4)C(=O)[C@@H]3[C@@H]2[C@H](O)[C@@H]2O[C@H]12,n[13.5 µM],x,x,x,x,x
O=C(N/N=C/c1ccncc1)c1ccc(NC(=O)c2cccc(Cl)c2)cc1,n,x,x,n,x,x
Cc1csc2nc(CNC(=O)C3CCCCC3)cn12,n,n,n,n,n,16µM
CCN(CC)S(=O)(=O)c1ccc(N2CCOCC2)c(NS(=O)(=O)c2ccc(C(C)C)cc2)c1,n,n,n,n,x,n
Cc1cc(C)cc(OCC(=O)NC(Cc2c[nH]c3ccccc23)C(=O)O)c1 (stereo not drawn),x,x,x,x,n,x
CC(=O)OCC1OC(C#Cc2ccc(Br)cc2)C=CC1OC(C)=O (stereo not drawn),n[13.5 µM],x,x,x,x,x
Cc1ccc2[nH]c(=O)c(CN(CCO)Cc3nnnn3CCc3ccccc3)cc2c1,u,n,n,n,n,n
CCN(CC)CC(=O)NN=C(c1ccccc1)c1ccccc1,u,n,u,n,n,n
